Among the data in PubChem BioAssay (NCI) are growth values, retold here.

Experiment in all cases: NCI-60 one-dose screen, 48 h (100 = growth as untreated, 0 = no growth, -100 = all killed)
One experiment has as its system HCT-15 colon. Particulars: 10 µM unless noted.
The test system of the next experiment is HT29 colon. The following applies: 10 µM unless noted.
A further experiment deals with SNB-75 CNS. Particulars: 10 µM unless noted.
A further experiment relates to SNB-19 CNS. Particulars: 10 µM unless noted.
The test system of a further experiment is U251 CNS. The following applies: 10 µM unless noted.
The subject of another experiment is PC-3 prostate. The following applies: 10 µM unless noted.
The test system of the next experiment is SK-MEL-5 melanoma. The following applies: 10 µM unless noted.
The subject of a further experiment is UACC-62 melanoma. Particulars: 10 µM unless noted.
The next experiment has as its system SK-MEL-28 melanoma. Particulars: 10 µM unless noted.
A further experiment deals with LOX IMVI melanoma. Particulars: 10 µM.

About 83,000 compounds went through this panel and 20% of them were active in at least one assay; those are over-represented in the sample as a whole.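 Values shown are percent growth following 48 h exposure of cells in 96-well plates to a single concentration of compound; below 10 was considered active.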 Unmarked numbers belong to inactive results. Active and inactive are the calls of the source.

In the case of `NC(=S)N/N=C/c1ccc(OC(=O)COc2ccc(Cl)cc2)cn1`, the growth is 70.6% with HCT-15 colon; 79.3% in the experiment with HT29 colon; 44.9% in the experiment on SNB-75 CNS; 72.9% with SNB-19 CNS; 32.6% with U251 CNS; 64.3% in the experiment on PC-3 prostate. Further, the growth in the experiment with SK-MEL-5 melanoma is 30.7%; in the experiment on UACC-62 melanoma it was 8.53% (active); in the experiment on SK-MEL-28 melanoma, 76.5%.

Turning to `OCCc1ccc(Cl)cc1`, the growth in the experiment on HCT-15 colon is 102%; with HT29 colon, 99.9%; in the experiment with SNB-75 CNS, 86.5%; in the experiment with SNB-19 CNS it was 96.5%; in the experiment on U251 CNS it was 92.3%; in the experiment on PC-3 prostate it was 95.5%. The growth in the experiment with SK-MEL-5 melanoma is 103%; in the experiment with LOX IMVI melanoma it was 100%; with SK-MEL-28 melanoma it was 108%.

Consider `CC(C)N(C(=O)c1ccccc1)C(C)C`, for which the growth with HCT-15 colon is 104%; in the experiment on HT29 colon it was 107%; with SNB-75 CNS, 100%; in the experiment with SNB-19 CNS, 113%; in the experiment with U251 CNS, 95.9%; with PC-3 prostate, 98.9%. Further, the growth with SK-MEL-5 melanoma was 97.7%; in the experiment with LOX IMVI melanoma, 104%; with SK-MEL-28 melanoma, 105%.

On to `CCCCCCCCCCCCSC1=C(Cl)C(=O)C(OC)=C(OC)C1=O`, for which the growth with HCT-15 colon is 25.6%; in the experiment with HT29 colon it was 27.8%; in the experiment with SNB-75 CNS it was 44.9%; in the experiment with SNB-19 CNS, 71.8%; in the experiment on U251 CNS, 26%; with PC-3 prostate, 23.1%. The growth in the experiment on SK-MEL-5 melanoma was -37.6% (active); in the experiment on LOX IMVI melanoma, 11.7%; in the experiment on SK-MEL-28 melanoma, 105%.

On to `CC(=O)OCC1CCC(COC(C)=O)CC1` (stereo unspecified), for which the growth in the experiment on HCT-15 colon is 95%; in the experiment with HT29 colon it was 68.6%; with SNB-75 CNS, 87.4%; in the experiment with SNB-19 CNS, 109%; in the experiment on U251 CNS, 105%; in the experiment on PC-3 prostate, 111%. The growth in the experiment with SK-MEL-5 melanoma was 103%; in the experiment with UACC-62 melanoma, 97.7%; in the experiment on SK-MEL-28 melanoma, 102%.

With `CC1(C)OC2C(CO)OC(n3ccc(=O)[nH]c3=O)C2O1` (stereo unspecified), the growth in the experiment with HCT-15 colon is 102%; in the experiment on HT29 colon, 94.3%; with SNB-75 CNS, 106%; in the experiment on SNB-19 CNS it was 100%; in the experiment with U251 CNS it was 87.6%; in the experiment on PC-3 prostate, 90.2%. In addition, the growth in the experiment on SK-MEL-5 melanoma is 97.9%; in the experiment with UACC-62 melanoma, 93.9%; in the experiment with SK-MEL-28 melanoma, 108%.

Turning to `O=C(OC1CCCC1)c1ccccc1Cl`, the growth is 111% in the experiment with HCT-15 colon; 105% in the experiment on HT29 colon; 90.3% in the experiment with SNB-75 CNS; 105% in the experiment on SNB-19 CNS; 101% in the experiment with U251 CNS; 95.7% with PC-3 prostate. The results for the growth in the experiment with SK-MEL-5 melanoma, with UACC-62 melanoma and in the experiment with SK-MEL-28 melanoma were 108%, 99.2% and 107%, respectively.

Take `Cc1ccc(S(=O)(=O)Oc2ccc3sc4c(CO)ccc(NCCN(C)C)c4c(=O)c3c2)cc1`: the growth in the experiment with HCT-15 colon is -93.8% [100 µM] (active); in the experiment on HT29 colon, -84.3% [100 µM] (active); with SNB-75 CNS it was -92.1% [100 µM] (active); in the experiment with SNB-19 CNS, -83.7% [100 µM] (active); in the experiment on U251 CNS, -74.7% [100 µM] (active); in the experiment with PC-3 prostate it was -86.8% [100 µM] (active). For the same molecule, the growth in the experiment with SK-MEL-5 melanoma is -94.3% [100 µM] (active); with UACC-62 melanoma, -95.5% [100 µM] (active); in the experiment with SK-MEL-28 melanoma, -85.1% [100 µM] (active).

`CCNc1ncnc2[nH]ncc12`: the growth is 102% in the experiment with HCT-15 colon; 108% in the experiment on HT29 colon; 88.9% in the experiment on SNB-75 CNS; 104% in the experiment on SNB-19 CNS; 101% in the experiment with U251 CNS; 94.6% with PC-3 prostate. Also, the growth with SK-MEL-5 melanoma is 101%; with LOX IMVI melanoma, 98%; with SK-MEL-28 melanoma, 111%.

For the molecule `N#Cc1ccc(OC(=O)Nc2c(Cl)cc(Cl)cc2Cl)cc1`, the growth in the experiment on HCT-15 colon was 107%; with HT29 colon it was 104%; in the experiment on SNB-75 CNS, 127%; in the experiment with SNB-19 CNS it was 99.5%; in the experiment with U251 CNS it was 104%; in the experiment with PC-3 prostate, 99.5%. Further, the growth with SK-MEL-5 melanoma was 97.2%; in the experiment with UACC-62 melanoma it was 102%; in the experiment with SK-MEL-28 melanoma, 104%.

`CCCCNc1ccc(-c2ccc(NCCCC)cc2)cc1`: the growth is 50.6% in the experiment on HCT-15 colon; 101% in the experiment on HT29 colon; 83% with SNB-75 CNS; 77.3% with SNB-19 CNS; 64.2% in the experiment with U251 CNS; 71.7% in the experiment with PC-3 prostate. Further, the growth is -40.7% (active) in the experiment on SK-MEL-5 melanoma, 25.9% in the experiment on LOX IMVI melanoma and 71.5% in the experiment on SK-MEL-28 melanoma.

With `CN(C)c1ccc(/C=C/C(=O)c2ccc(NC(N)=O)cc2)cc1`, the growth was 84.9% in the experiment with HCT-15 colon; 95.2% in the experiment with HT29 colon; 67.4% with SNB-75 CNS; 80.1% in the experiment with SNB-19 CNS; 69% with U251 CNS; 98.4% in the experiment with PC-3 prostate. Moreover, the growth in the experiment on SK-MEL-5 melanoma was 97.6%; with UACC-62 melanoma, 92.2%; with SK-MEL-28 melanoma, 104%.

As for `CSc1cnc2ccccc2n1`, the growth is 104% with HCT-15 colon; 83.2% in the experiment on HT29 colon; 107% in the experiment on SNB-75 CNS; 99.5% with SNB-19 CNS; 94.1% with U251 CNS; 89.6% in the experiment with PC-3 prostate. Further, the results for the growth with SK-MEL-5 melanoma, in the experiment with UACC-62 melanoma and with SK-MEL-28 melanoma were 105%, 97.1% and 110%, respectively.

Turning to `O=C(c1ccccc1O)N1CCCC1`, the growth is 99.2% with HCT-15 colon; 93% in the experiment on HT29 colon; 88% with SNB-75 CNS; 97.2% in the experiment with SNB-19 CNS; 89.8% with U251 CNS; 84.4% with PC-3 prostate. In addition, the growth with SK-MEL-5 melanoma is 105%; with UACC-62 melanoma, 100%; in the experiment with SK-MEL-28 melanoma it was 98.5%.
